From PubChem BioAssay
MITF primary: inhibitors of human MITF; hit rate 0.91% among 650,000; AlphaScreen MITF homodimerization, bead proximity signal; inhibition, % at 2.6 µM; O75030; in the data active means inhibition above about 50%
FBW7 activator: activators of human E3 ligase FBW7. Q969H0. AlphaScreen FBW7–phospho-cyclin E peptide binding, activator screen. normalized activity (activation), % at 26.1 µM. hit rate 0.13% among 650,000. AID 1259310; in the data active means normalized activity above about 1.9%;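 further: purified mutant Fbw7 with reduced substrate affinity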
TEAD-YAP block: TEAD-YAP interaction inhibition; HEK-TIYL cells, TEAD-Gal4/YAP UAS-luciferase luminescence; inhibition, % at 9.12 µM; hit rate 1.4% among 640,000; in the data active means inhibition above about 32%
GPR151 activ: human GPR151 activation; AID 1508602; hit rate 1% among 650,000; activation, % at 11.2 µM; Q8TDV0; PathHunter beta-arrestin GPR151 cells, luminescence; in the data active means activation above about 4.9%
Target sequence (Q8TDV0 whole entry, looked up): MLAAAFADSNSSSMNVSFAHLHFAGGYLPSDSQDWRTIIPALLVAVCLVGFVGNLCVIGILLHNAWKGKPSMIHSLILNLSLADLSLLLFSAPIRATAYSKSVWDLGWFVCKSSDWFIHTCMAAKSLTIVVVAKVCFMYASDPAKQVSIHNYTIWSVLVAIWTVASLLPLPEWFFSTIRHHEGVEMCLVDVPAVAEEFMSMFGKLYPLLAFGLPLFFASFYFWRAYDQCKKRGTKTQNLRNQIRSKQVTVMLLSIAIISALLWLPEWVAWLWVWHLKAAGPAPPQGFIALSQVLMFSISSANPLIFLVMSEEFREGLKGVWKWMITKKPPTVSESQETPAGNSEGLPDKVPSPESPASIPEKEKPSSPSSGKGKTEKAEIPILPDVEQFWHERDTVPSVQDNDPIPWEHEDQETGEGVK
A number is an active result; – = inactive. Rows were chosen to be rich in hits. Some 3.5% of all compounds tested hit in one or more screens of this group.

SMILES | MITF primary | FBW7 activator | TEAD-YAP block | GPR151 activ
Cc1cc(-c2cncnc2C2CCCN(CC(=O)Nc3nc(C)cs3)C2)on1 (configuration not stated) | – | – | – | –
Cc1c(N=CN(C)C)cc([N+](=O)[O-])cc1[N+](=O)[O-] | – | – | – | –
Cc1ccc(-n2nc3c(c2NC(=O)c2cc([N+](=O)[O-])ccc2Cl)CS(=O)(=O)C3)c(C)c1 | – | – | 70.3 | –
CCOC(=O)C1CCCN(Cc2ccc(NC(C)=O)cc2)C1 (configuration not stated) | – | – | – | –
CCn1c(SCC(=O)Nc2cccc(C(=O)O)c2)nnc1-c1cccc(C)c1 | – | – | – | –
Cc1ccc(C(=O)Cn2c(C(=O)OCCO)cc3ccccc32)cc1 | – | – | 34.0 | –
O=C(Nc1cccc(O)c1)c1ccc([N+](=O)[O-])cc1Cl | – | – | 73 | –
CS(=O)(=O)Cc1cccc(-c2ccnc(Nc3ccc(-n4ccnn4)cc3)n2)c1 | – | – | 41 | –
COc1ccc(C2C(C(=O)O)c3ccccc3C(=O)N2c2ccc(C)cc2)cc1OC (configuration not stated) | – | – | – | –
CSc1ccccc1NC(=S)NCC1CCCO1 (configuration not stated) | – | – | – | –
CCc1ccc(C(=O)Nc2ccc(C(=O)O)cc2)cc1 | – | – | 58 | –
O=C(Nc1ccc(Oc2ccccc2)cc1)c1ccc(F)c(S(=O)(=O)NCCc2ccccc2)c1 | – | – | 39.9 | –
Cc1ccc(NC(=O)CN(c2ccc(I)cc2)S(C)(=O)=O)cc1 | – | – | – | –
CN1CCN(C(c2ccccn2)c2ccc3cccnc3c2O)CC1 (configuration not stated) | 90 | – | – | –
CN1CCC(=NNC(=O)c2ccccc2)CC1 | – | – | – | –
COc1cc(Nc2nc(NCc3nc4ccccc4[nH]3)c3ncn(Cc4ccc(C(F)(F)F)cc4)c3n2)cc(OC)c1OC | – | – | 43 | –
O=C(Nc1ccc2c(c1)N(C(=O)c1ccco1)CC2)c1cccs1 | – | – | – | –
Nc1nc2ccc(Cc3ccc4nc(N)sc4c3)cc2s1 | – | – | 41 | –
CCS(=O)(=O)N1CCCc2ccc(NS(=O)(=O)c3ccc4c(c3)CCCC4)cc21 | – | – | – | –
Cc1cccc(Nc2nc3nonc3nc2N/N=C\c2cccs2)c1C | – | – | 78.7 | –
O=C(NC(=S)Nc1ccc2nn(-c3ccccc3)nc2c1)c1ccccc1 | – | – | – | –
COC(=O)c1ccc2nc(-c3ccc(S(C)(=O)=O)cc3)cn2c1 | – | – | – | –
CCCCn1c(SC)nc2sc3c(c2c1=O)CCCCC3 | – | – | – | –
COc1cc(-c2nc(Nc3ccc(C)cc3)c3ccccc3n2)cc(OC)c1OC | – | – | 55 | –
Cn1c(Sc2ccc([N+](=O)[O-])c3cnccc23)nnc1C(F)(F)F | – | – | – | –
SMILES | MITF primary | FBW7 activator | TEAD-YAP block | GPR151 activ
COc1ccc(C(NC(C)=O)c2ccc3cccnc3c2O)cc1OC (configuration not stated) | 66 | – | 83 | –
CCOc1cc(CN2CCN(Cc3cccc(F)c3)CC2)ccc1OC | – | – | – | –
O=C(CSc1nc2ccccc2[nH]1)Nc1ccc(Br)cn1 | – | – | 76.1 | –
COc1ccc(S(=O)(=O)N2Cc3ccccc3CC2C(=O)Nc2ccc(C)cc2)cc1 (configuration not stated) | – | – | 33.0 | –
N#Cc1cc2cc3c(cc2nc1NCCCNC(=O)C1CCCO1)OCO3 (configuration not stated) | – | – | – | –
O=C(Nc1ccc2nccnc2c1)c1csc(-c2ccccc2)n1 | – | – | – | –
Cc1ccc(-c2nc3ccccc3o2)cc1N | – | – | – | –
Cc1ccc(SC(C(=O)c2ccccc2)C(c2ccccc2)C(C#N)C#N)cc1 (configuration not stated) | – | – | – | –
COCCn1c(C)cc(C(=O)COC(=O)c2ccccc2Nc2ccccc2)c1C | – | – | 74.5 | –
CCS(=O)(=O)Nc1ccccc1C | – | – | – | –
O=C(c1cnc2ccccc2n1)N1CCN(c2cc(-c3ccccc3)ncn2)CC1 | – | – | – | –
COC(=O)c1ccc(-c2cnn3ccc(Nc4cccc(Cl)c4)nc23)cc1 | – | – | – | –
c1cnc2ccc(Nc3nc(NCCN4CCOCC4)c4ncn(-c5ccsc5)c4n3)cc2c1 | – | – | 48 | –
O=C(CSc1nnc(NC(=O)Cc2ccccc2)s1)NCC1CCCO1 (configuration not stated) | – | – | – | –
COc1ccc(/C(N)=N/OC(=O)CN2C(=O)c3ccccc3C2=O)cc1 | – | – | – | –
CN(C)CCCNc1ncnc2sc3c(c12)CCCC3 | – | – | – | –
CN1CCN(C(c2ccc(N(C)C)cc2)c2nnnn2C2CCCC2)CC1 (configuration not stated) | – | – | 51 | –
CCOc1ccc(CSc2n[nH]c(CC)n2)cc1 | – | – | – | –
Nc1ccc2oc(-c3ccc(F)cc3Cl)nc2c1 | – | – | 37 | –
CCOC(=O)Cc1csc(NC(=O)C(Cc2ccccc2)NC(=O)C2CCCCC2)n1 (configuration not stated) | – | – | – | –
COc1cccc(C(=O)NC(c2ccccc2OC)c2cc(Cl)c3cccnc3c2O)c1 (configuration not stated) | – | – | 41 | –
COc1ccc(N=CC(C=NC(C)(C)C)[N+](=O)[O-])c(OC)c1 (configuration not stated) | – | – | – | –
CCn1c2ccccc2c2cc(CN3CCN(S(=O)(=O)c4ccc(OC)cc4)CC3)ccc21 | – | – | – | –
c1ccc(CNc2ccnc3c(-c4ccc5c(c4)OCO5)cnn23)nc1 | – | 1.9 | – | –
COc1ccc2cc3c(N)nn(C(=O)Cc4ccccc4OC)c3nc2c1 | – | – | 33.2 | –
SMILES | MITF primary | FBW7 activator | TEAD-YAP block | GPR151 activ
CC(=O)N1CCc2c(sc(NC(=O)/C=C/c3cccs3)c2C(N)=O)C1 | – | – | 41 | –
CCN(CC)c1ccc(/C=C2\SC(=S)N(CCCC(=O)O)C2=O)cc1 | – | – | 92.5 | –
C/C(=N\NC(=O)c1cc(-c2ccncc2)nc2ccccc12)c1ccc(C#N)cc1 | – | – | 41.5 | –
Cc1ccccc1C(=O)N/N=C/c1cccc(O)c1O | – | – | 59 | –
CCOc1cc(/C=C2\SC(=Nc3ccc(C(=O)O)cc3)N(C)C2=O)ccc1O | – | – | 46 | –
O=[N+]([O-])c1ccc(S(=O)(=O)Nc2ccc(-c3nc4ccccc4[nH]3)cc2)cc1 | – | – | – | –
O=C(CSCCO)Nc1ccc(Cl)cc1 | – | – | – | –
CCOC(=O)CN=C(C)c1c(C)[nH]n(-c2nc3ccccc3s2)c1=O | – | – | 48.5 | –
COc1cc(Nc2nc(NCCCN3CCCC3=O)c3ncn(-c4ccccc4)c3n2)cc(OC)c1OC | – | – | 49 | –
C=C(C)Cn1c(SCCCC)nc2sc3c(c2c1=O)CC(C)(C)OC3 | – | – | – | –
CCOc1cccc(/C=N/NC(=O)c2[nH]nc(-c3ccccc3)c2C)c1O | – | – | 48.2 | –
CCCCOC(=O)CSC1=C(C#N)C(c2cccc(Cl)c2)CC(=O)N1 (configuration not stated) | – | – | 45 | –
CCOC(=O)CN1C(=O)Nc2ccc(Br)cc2C1c1ccccc1 (configuration not stated) | – | – | – | –
Cc1ccc2nc(-c3ccc(NC(=O)c4ccccc4C(=O)O)cc3)sc2c1 | – | – | 83.2 | –
OCCNc1nc(Nc2ccncn2)nc2c1ncn2Cc1ccc(C(F)(F)F)cc1 | – | 3.1 | – | –
